# Measurements: paper PMC7862700, “An all-to-all approach to the identification of sequence-specific readers for epigenetic DNA modifications on cytosine”
# How the values were obtained:
# Assay in all cases: DAPPL (digital affinity profiling via proximity ligation, sequencing); 10 mM Tris-HCl pH 7.5, 50 mM NaCl, 1 mM DTT, 4% glycerol, room temperature, 30 min; GST-TFs on glutathione beads, 16-mer random dsDNA library, 0.1% formaldehyde crosslink after washing; high values mean tight binding
# FLI1 = molecular target: T1, FLI1 (Homo sapiens, UniProt Q01543 1-452); details: protein: recombinant; tags: N-terminal GST; dsDNA, one strand shown
# T1 sequence: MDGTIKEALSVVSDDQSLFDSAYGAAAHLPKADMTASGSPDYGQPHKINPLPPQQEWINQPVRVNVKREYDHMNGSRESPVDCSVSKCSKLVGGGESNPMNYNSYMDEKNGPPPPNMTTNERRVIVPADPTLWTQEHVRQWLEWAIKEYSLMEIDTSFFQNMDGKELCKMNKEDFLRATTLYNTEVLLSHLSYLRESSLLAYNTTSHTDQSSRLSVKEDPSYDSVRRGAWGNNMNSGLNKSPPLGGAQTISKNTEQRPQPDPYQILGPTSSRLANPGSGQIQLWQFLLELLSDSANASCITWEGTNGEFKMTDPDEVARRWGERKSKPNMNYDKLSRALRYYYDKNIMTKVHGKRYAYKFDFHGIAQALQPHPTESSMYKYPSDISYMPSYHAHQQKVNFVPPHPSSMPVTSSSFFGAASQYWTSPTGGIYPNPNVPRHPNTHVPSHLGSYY
# Summary of the method: (§1)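 A tag-only sample was pooled with DNA-barcoded human transcription factors that had been expressed in yeast as GST fusions and captured on glutathione beads. The pools were incubated for 30 min at room temperature with 200 nmole of a random double-stranded 16-mer DNA library in Tris/NaCl/DTT/glycerol buffer, then washed, crosslinked with 0.1% formaldehyde, proximity-ligated (BsaI/T4 ligase, 1 h, 37 °C), PCR-amplified and sequenced on an Illumina NextSeq500. Binding signal is each hexamer's read frequency for a factor divided by its frequency for the tag-only sample.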
# ELK1 = molecular target: T2, ELK1 (Homo sapiens, UniProt P19419 1-428); details: protein: recombinant; tags: N-terminal GST; dsDNA, one strand shown
# T2 sequence: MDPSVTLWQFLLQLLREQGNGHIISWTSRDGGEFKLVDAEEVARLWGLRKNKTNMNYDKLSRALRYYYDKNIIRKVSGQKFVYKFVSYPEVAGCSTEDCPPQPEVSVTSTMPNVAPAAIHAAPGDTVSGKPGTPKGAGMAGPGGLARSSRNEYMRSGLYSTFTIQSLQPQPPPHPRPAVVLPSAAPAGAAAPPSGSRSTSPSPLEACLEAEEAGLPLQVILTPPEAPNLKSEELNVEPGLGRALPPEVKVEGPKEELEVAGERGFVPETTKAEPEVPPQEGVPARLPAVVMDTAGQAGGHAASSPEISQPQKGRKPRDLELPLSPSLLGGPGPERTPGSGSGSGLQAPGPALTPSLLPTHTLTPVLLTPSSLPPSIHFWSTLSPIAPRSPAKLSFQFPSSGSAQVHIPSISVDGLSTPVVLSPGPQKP
# Summary of the method: as §1
# GABPA = molecular target: T3, GABPA (Homo sapiens, UniProt Q06546 1-454); details: protein: recombinant; tags: N-terminal GST; dsDNA, one strand shown
# T3 sequence: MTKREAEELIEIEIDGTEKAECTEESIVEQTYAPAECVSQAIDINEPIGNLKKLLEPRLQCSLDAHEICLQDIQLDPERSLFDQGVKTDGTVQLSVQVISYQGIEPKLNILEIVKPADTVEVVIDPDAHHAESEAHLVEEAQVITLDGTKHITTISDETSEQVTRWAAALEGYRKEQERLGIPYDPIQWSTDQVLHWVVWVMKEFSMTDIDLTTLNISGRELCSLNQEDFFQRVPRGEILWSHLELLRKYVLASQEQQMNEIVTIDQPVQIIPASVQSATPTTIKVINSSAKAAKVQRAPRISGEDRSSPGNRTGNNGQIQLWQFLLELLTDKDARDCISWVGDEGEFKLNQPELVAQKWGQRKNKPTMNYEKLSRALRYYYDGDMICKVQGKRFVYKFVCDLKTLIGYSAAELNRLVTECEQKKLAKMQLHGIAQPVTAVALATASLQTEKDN
# Summary of the method: as §1
# ERG = molecular target: T4, ERG (Homo sapiens, UniProt P11308 1-479); details: protein: recombinant; tags: N-terminal GST; dsDNA, one strand shown
# T4 sequence: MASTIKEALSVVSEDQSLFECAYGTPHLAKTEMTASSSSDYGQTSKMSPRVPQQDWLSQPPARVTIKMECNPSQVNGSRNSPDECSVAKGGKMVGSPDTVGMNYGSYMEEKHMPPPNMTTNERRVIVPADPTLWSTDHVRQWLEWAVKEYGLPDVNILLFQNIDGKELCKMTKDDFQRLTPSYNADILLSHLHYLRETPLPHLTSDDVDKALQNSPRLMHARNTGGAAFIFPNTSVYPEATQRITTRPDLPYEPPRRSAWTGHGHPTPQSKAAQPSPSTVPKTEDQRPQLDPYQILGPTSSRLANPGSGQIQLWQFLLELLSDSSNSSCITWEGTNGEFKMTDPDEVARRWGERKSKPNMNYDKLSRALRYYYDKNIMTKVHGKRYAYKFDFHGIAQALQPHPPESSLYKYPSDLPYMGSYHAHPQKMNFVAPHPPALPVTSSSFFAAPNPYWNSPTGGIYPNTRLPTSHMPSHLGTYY
# Summary of the method: as §1
# ELF1 = ELF1 (Homo sapiens, UniProt P32519 1-619); details: protein: recombinant; tags: N-terminal GST; dsDNA, one strand shown
# Sequence of ELF1 (P32519 whole entry): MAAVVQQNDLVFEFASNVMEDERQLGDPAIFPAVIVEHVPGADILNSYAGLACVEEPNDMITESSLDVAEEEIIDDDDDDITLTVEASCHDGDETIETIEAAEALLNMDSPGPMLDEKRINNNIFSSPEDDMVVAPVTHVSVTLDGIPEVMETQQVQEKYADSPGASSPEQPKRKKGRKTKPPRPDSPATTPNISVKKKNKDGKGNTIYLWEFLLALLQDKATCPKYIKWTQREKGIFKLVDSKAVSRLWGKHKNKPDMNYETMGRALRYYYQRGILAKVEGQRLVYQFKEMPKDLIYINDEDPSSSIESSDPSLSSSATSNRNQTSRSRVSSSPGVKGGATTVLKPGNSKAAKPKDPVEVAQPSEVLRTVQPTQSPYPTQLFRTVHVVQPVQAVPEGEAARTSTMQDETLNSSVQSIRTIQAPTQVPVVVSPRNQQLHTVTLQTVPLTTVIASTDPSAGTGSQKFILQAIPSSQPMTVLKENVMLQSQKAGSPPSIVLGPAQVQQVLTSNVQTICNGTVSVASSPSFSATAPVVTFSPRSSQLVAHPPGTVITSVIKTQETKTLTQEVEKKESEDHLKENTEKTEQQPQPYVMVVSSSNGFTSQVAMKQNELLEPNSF
# Summary of the method: as §1
# EHF = molecular target: T5, EHF (Homo sapiens, UniProt Q9NZC4 1-300); details: protein: recombinant; tags: N-terminal GST; dsDNA, one strand shown
# T5 sequence: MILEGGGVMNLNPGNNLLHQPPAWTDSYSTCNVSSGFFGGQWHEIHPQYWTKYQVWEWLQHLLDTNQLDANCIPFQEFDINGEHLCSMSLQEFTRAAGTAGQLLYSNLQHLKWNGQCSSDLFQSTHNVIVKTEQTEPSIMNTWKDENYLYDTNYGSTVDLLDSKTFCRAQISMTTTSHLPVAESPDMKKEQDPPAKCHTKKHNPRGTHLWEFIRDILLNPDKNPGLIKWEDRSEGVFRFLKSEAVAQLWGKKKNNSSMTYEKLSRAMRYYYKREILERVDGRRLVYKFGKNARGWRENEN
# Summary of the method: as §1
# SPI1 = SPI1 (Homo sapiens, UniProt P17947 1-270); details: protein: recombinant; tags: N-terminal GST; dsDNA, one strand shown
# Summary of the method: as §1
# SPIB = SPIB (Homo sapiens, UniProt Q01892 1-262); details: protein: recombinant; tags: N-terminal GST; dsDNA, one strand shown
# Sequence of SPIB (Q01892 whole entry): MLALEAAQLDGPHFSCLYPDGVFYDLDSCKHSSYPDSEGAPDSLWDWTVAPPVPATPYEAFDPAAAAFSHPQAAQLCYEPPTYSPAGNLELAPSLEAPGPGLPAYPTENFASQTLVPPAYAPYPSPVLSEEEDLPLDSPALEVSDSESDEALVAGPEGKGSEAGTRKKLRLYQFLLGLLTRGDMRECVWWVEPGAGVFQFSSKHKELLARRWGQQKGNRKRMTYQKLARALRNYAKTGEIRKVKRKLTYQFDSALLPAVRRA
# Summary of the method: as §1
# ELK3 = molecular target: T6, ELK3 (Homo sapiens, UniProt P41970 1-407); details: protein: recombinant; tags: N-terminal GST; dsDNA, one strand shown
# T6 sequence: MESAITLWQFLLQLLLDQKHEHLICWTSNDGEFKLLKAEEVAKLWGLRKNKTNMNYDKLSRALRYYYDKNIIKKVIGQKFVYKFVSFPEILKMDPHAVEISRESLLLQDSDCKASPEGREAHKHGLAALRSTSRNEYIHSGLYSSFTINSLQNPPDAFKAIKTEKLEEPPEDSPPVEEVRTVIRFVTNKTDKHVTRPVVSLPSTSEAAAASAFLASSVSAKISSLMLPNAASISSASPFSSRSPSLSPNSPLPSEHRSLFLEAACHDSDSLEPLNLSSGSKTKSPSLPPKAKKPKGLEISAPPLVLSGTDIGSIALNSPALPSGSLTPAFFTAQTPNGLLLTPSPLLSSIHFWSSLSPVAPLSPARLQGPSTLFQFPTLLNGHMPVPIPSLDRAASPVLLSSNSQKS
# Summary of the method: as §1
# FEV = molecular target: T7, FEV (Homo sapiens, UniProt Q99581 1-238); details: protein: recombinant; tags: N-terminal GST; dsDNA, one strand shown
# T7 sequence: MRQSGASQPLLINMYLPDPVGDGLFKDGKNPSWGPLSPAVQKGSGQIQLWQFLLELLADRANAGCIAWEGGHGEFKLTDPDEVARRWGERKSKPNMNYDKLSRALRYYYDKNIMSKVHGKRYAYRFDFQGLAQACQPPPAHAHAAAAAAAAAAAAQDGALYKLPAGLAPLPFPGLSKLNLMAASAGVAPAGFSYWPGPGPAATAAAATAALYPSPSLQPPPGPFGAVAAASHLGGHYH
# Summary of the method: as §1
# ETV5 = ETV5 (Homo sapiens, UniProt P41161 1-510); details: protein: recombinant; tags: N-terminal GST; dsDNA, one strand shown
# Sequence of ETV5 (P41161 whole entry): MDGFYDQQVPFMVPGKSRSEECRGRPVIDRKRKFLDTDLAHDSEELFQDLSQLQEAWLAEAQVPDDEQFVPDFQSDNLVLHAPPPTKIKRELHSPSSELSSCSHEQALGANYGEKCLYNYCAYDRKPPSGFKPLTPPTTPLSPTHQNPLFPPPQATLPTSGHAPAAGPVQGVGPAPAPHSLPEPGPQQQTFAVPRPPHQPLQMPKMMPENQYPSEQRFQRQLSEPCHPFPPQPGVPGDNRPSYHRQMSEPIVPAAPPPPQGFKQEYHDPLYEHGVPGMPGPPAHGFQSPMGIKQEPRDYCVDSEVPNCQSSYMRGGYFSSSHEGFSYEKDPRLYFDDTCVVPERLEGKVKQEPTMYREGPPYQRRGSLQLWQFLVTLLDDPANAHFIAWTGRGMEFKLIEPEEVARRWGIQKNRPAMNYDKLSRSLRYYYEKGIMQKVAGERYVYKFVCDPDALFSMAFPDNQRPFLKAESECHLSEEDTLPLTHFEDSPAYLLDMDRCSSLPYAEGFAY
# Summary of the method: as §1
# HSF1 = HSF1 (Homo sapiens, UniProt Q00613 1-529); details: protein: recombinant; tags: N-terminal GST; chain copies: 3; dsDNA, one strand shown
# Sequence of HSF1 (Q00613 whole entry): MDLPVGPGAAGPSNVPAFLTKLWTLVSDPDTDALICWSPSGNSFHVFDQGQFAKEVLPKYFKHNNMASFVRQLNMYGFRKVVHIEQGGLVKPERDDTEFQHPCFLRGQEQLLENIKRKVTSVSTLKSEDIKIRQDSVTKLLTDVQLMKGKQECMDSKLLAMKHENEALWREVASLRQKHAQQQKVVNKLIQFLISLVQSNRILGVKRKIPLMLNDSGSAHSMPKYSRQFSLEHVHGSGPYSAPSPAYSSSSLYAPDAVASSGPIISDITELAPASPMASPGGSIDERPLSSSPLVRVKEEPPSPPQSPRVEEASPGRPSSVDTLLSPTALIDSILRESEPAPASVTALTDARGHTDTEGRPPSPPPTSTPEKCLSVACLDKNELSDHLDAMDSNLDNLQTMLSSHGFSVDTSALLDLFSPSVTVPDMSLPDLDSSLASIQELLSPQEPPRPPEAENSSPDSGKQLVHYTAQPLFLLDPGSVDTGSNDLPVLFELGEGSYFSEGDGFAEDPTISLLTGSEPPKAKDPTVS
# Summary of the method: as §1
# ELF4 = ELF4 (Homo sapiens, UniProt Q99607 1-663); details: protein: recombinant; tags: N-terminal GST; dsDNA, one strand shown
# Sequence of ELF4 (Q99607 whole entry): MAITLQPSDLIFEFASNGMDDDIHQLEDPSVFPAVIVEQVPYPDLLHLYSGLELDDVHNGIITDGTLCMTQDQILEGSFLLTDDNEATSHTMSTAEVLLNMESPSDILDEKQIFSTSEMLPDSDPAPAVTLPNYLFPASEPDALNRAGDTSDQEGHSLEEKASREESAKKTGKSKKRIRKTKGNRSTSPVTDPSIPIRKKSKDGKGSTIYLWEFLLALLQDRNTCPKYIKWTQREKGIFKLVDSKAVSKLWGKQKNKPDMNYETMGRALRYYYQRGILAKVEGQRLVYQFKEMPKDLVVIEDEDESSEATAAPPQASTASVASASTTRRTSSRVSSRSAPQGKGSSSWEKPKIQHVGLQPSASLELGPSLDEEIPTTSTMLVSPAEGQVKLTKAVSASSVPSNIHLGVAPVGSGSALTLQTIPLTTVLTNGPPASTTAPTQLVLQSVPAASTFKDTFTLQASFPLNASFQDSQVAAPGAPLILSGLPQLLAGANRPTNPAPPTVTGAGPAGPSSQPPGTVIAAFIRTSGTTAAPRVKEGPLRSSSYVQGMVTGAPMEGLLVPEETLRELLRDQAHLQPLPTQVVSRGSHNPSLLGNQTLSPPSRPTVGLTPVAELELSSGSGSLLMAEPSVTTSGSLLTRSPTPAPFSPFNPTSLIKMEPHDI
# Summary of the method: as §1
# ELK4 = molecular target: T8, ELK4 (Homo sapiens, UniProt P28324-2 1-405); details: protein: recombinant; tags: N-terminal GST; dsDNA, one strand shown
# T8 sequence: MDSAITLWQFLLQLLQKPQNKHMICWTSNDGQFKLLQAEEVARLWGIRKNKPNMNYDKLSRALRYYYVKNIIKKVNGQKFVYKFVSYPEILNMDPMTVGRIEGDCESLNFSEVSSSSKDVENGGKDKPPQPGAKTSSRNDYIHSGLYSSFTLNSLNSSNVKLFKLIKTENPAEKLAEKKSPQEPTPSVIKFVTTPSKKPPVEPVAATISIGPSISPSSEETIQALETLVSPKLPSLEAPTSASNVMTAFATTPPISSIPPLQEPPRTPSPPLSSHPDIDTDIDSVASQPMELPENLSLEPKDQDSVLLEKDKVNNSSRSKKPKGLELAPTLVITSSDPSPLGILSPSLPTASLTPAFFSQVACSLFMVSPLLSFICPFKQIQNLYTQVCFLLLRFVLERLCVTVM
# Summary of the method: as §1
# ETV2 = molecular target: T9, ETV2 (Homo sapiens, UniProt O00321 1-342); details: protein: recombinant; tags: N-terminal GST; dsDNA, one strand shown
# T9 sequence: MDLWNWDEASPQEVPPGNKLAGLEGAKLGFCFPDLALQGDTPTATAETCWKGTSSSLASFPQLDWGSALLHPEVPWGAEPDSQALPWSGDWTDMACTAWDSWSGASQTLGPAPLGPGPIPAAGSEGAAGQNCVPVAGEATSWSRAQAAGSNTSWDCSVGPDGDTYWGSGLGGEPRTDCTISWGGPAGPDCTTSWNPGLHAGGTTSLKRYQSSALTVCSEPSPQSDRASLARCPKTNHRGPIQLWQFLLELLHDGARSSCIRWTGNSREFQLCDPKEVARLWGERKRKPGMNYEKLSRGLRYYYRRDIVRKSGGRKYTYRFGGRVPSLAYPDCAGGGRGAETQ
# Summary of the method: as §1
# ELF3 = molecular target: T10, ELF3 (Homo sapiens, UniProt P78545 1-371); details: protein: recombinant; tags: N-terminal GST; dsDNA, one strand shown
# T10 sequence: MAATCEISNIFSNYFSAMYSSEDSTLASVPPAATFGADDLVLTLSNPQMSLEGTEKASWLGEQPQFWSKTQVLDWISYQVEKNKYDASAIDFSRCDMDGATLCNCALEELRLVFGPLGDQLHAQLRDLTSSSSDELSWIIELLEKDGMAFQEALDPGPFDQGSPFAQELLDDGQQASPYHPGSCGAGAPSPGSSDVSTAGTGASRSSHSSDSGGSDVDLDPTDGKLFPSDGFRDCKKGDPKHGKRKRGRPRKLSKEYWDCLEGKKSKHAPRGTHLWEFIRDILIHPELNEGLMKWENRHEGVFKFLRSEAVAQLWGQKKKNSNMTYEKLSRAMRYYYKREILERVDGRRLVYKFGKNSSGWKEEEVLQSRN
# Summary of the method: as §1
# CRX = CRX (Homo sapiens, UniProt O43186 1-299); details: protein: recombinant; tags: N-terminal GST; dsDNA, one strand shown
# Sequence of CRX (O43186 whole entry): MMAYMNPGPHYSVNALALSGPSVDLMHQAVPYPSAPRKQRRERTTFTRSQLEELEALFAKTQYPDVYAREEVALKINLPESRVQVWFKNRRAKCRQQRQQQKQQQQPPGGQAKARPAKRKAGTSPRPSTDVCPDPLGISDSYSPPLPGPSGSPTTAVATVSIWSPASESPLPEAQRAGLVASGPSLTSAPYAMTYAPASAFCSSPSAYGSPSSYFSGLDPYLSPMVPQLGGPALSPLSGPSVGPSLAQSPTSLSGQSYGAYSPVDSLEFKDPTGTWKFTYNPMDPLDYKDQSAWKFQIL
# Summary of the method: as §1
# ETV1 = ETV1 (Homo sapiens, UniProt P50549 1-477); details: protein: recombinant; tags: N-terminal GST; dsDNA, one strand shown
# Sequence of ETV1 (P50549 whole entry): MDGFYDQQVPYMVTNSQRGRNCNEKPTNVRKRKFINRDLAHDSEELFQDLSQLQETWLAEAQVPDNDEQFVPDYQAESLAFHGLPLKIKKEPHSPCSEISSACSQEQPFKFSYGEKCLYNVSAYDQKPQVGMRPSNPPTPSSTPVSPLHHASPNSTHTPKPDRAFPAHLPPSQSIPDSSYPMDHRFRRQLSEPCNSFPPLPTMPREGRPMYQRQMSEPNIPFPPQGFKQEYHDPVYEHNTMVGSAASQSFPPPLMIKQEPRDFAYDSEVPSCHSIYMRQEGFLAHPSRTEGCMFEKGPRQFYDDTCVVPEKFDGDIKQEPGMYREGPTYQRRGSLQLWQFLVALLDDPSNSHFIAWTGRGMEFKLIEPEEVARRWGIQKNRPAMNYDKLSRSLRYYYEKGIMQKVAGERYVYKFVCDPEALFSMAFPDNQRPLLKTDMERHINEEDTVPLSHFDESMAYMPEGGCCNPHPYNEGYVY
# Summary of the method: as §1
sequence,measurement,setting,value
CTTTAG,binding signal,FLI1,"1.27 fold enrichment (6-mer frequency, TF over GST control)"
same,binding signal,ELK1,"1.31 fold enrichment (6-mer frequency, TF over GST control)"
same,binding signal,GABPA,"1.21 fold enrichment (6-mer frequency, TF over GST control)"
same,binding signal,ERG,"1.12 fold enrichment (6-mer frequency, TF over GST control)"
same,binding signal,ELF1,"1.19 fold enrichment (6-mer frequency, TF over GST control)"
same,binding signal,EHF,"1.08 fold enrichment (6-mer frequency, TF over GST control)"
same,binding signal,SPI1,"1.28 fold enrichment (6-mer frequency, TF over GST control)"
same,binding signal,SPIB,"1.11 fold enrichment (6-mer frequency, TF over GST control)"
same,binding signal,ELK3,"1.11 fold enrichment (6-mer frequency, TF over GST control)"
same,binding signal,FEV,"1.18 fold enrichment (6-mer frequency, TF over GST control)"
same,binding signal,ETV5,"1.1 fold enrichment (6-mer frequency, TF over GST control)"
same,binding signal,HSF1,"1.37 fold enrichment (6-mer frequency, TF over GST control)"
same,binding signal,ELF4,"1.26 fold enrichment (6-mer frequency, TF over GST control)"
same,binding signal,ELK4,"1.15 fold enrichment (6-mer frequency, TF over GST control)"
same,binding signal,ETV2,"1.23 fold enrichment (6-mer frequency, TF over GST control)"
same,binding signal,ELF3,"1.34 fold enrichment (6-mer frequency, TF over GST control)"
same,binding signal,CRX,"1.51 fold enrichment (6-mer frequency, TF over GST control)"
same,binding signal,ETV1,"1.24 fold enrichment (6-mer frequency, TF over GST control)"
